# Bioassay records: PubChem BioAssay, several laboratories
# Jurkat NFkB inh: inhibitors of induced NF-kB luciferase reporter, primary screen, TCR NF-kB activation inhibitor project, cell-based, luminescence, uHTS | Jurkat, PMA/ionomycin-induced NF-kB luciferase reporter | inhibition, % at 4 µM | 330,000 compounds, 0.53% hits; in the data active means inhibition above about 50%
# Mdm2-MdmX inh: inhibitors of human Mdm2-MdmX association, primary screen, cell-based, luminescence, split luciferase, SaOS-2, uHTS; Protein Mdm4 (Homo sapiens) + E3 ubiquitin-protein ligase Mdm2 (Homo sapiens), …; SaOS-2 split-luciferase Mdm2/MdmX complementation; inhibition, % at 8 µM; 330,000 compounds, 3% hits;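 active means inhibition of at least 50% at 8 µM in the primary screen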
# Target sequence (O15151 whole entry, looked up): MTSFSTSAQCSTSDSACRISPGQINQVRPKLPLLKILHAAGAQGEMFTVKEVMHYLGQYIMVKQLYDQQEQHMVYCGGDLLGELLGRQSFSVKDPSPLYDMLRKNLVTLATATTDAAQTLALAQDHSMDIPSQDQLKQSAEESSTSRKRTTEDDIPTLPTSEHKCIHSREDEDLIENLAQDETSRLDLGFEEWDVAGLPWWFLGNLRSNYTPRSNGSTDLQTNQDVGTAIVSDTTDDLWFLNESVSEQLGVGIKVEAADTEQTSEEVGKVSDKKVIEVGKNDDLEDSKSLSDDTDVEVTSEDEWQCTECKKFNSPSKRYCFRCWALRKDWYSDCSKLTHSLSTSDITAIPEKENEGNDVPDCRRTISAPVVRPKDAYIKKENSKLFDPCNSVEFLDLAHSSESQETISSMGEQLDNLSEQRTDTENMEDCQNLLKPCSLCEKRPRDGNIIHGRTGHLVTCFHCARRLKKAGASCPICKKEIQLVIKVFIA
# Target sequence (Q00987 whole entry, looked up): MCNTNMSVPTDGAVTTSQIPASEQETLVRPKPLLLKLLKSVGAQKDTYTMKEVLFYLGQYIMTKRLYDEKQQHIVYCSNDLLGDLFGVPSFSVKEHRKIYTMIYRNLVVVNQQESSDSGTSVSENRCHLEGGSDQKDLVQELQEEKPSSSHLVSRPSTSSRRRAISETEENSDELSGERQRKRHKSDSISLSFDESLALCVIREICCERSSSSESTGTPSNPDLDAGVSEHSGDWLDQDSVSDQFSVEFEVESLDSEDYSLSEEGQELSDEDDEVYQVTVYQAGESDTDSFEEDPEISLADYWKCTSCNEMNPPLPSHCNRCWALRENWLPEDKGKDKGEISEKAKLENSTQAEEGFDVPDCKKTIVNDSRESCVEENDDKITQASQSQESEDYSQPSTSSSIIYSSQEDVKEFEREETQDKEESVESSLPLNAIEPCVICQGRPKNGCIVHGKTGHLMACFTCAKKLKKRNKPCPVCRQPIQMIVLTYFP
# 697 NFkB inh: inhibitors of PMA/ionomycin-induced NF-kB reporter, 697 cells, primary screen, B-cell NF-kB inhibitor project, cell-based, luminescence, uHTS | 697 B-cell NF-kB luciferase reporter, 16 h | inhibition, % at 4 µM | 330,000 compounds, 0.33% hits | AID 435022, 2010; in the data active means inhibition above about 35%
# Gli-Sufu block: Gli-Sufu pathway antagonists, primary screen, luciferase luminescence, Sufu-KO-LIGHT cells, uHTS | 340,000 compounds, 0.74% hits | inhibition, % at 5 µM | Sufu-KO-LIGHT fibroblasts, Gli luciferase reporter luminescence;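 active means inhibition above about 55%, limit read from the data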;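 further: 0% = DMSO-treated cells and 100% = wells with medium but no cells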
# Shn3 inh set2: reduction of Shn3 3'UTR firefly luciferase signal, primary screen, Schnurri-3 inhibitor project, cell-based, Clone20 osteoblasts, set 2; Clone20 osteoblast Shn3 3'UTR firefly luciferase, 24 h; inhibition, % at 12.5 µM; 360,000 compounds, 0.52% hits; AID 588674, 2011;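 active means mean inhibition of at least 75% with every replicate also reaching 75%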;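 further: 0% = median of neutral control wells and 100% = pilot-screen positive control compound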
# Gli-Sufu confirm: Gli-SUFU pathway antagonists, confirmation, single concentration, luciferase luminescence, Sufu-KO-LIGHT cells; shares compounds with Gli-Sufu block; inhibition, % at 5 µM; Gli luciferase reporter; 2,500 compounds, 40% hits;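 active means mean inhibition at 5 µM reaching about 45%, limit read from the data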;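 further: plate controls were DMSO-treated cells for no effect and wells lacking cells for full effect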
# Gli cytotox: cytotoxicity in Sufu-KO-LIGHT cells, confirmation, cytotoxicity control for Gli-SUFU antagonist project, cell-based, ATP luminescence, single concentration | shares compounds with Gli-Sufu block | cytotoxicity, % at 5 µM | AID 651994, 2013 | 2,500 compounds, 32% hits;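 active means mean cytotoxicity at 5 µM above about 25%, limit read from the data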;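 further: cells exposed to compound overnight for roughly 16 to 18 hours; plate controls were DMSO wells with cells for no effect and medium without cells for full effect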
# Wnt3a cs: Wnt3a reporter signal inhibition, confirmation, counter-screen for Gli-SUFU antagonist project, Wnt-LIGHT cells, luminescence, single concentration; Wnt3a-driven luciferase reporter; inhibition, % at 6.25 µM; shares compounds with Gli-Sufu block; 2,500 compounds, 20% hits; AID 651995, 2013;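 active means mean inhibition above about 25%, limit read from the data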
# Numbers without * were called inactive; ? = inconclusive; . = not tested or not shown. Only some compounds are listed: those with a hit (about 3.8% of all), similar ones and a draw of the others.
SMILES,Jurkat NFkB inh,Mdm2-MdmX inh,697 NFkB inh,Gli-Sufu block,Shn3 inh set2,Gli-Sufu confirm,Gli cytotox,Wnt3a cs
C[C@@H]1CN([C@@H](C)CO)C(=O)c2cc(Br)cnc2O[C@H]1CN(C)C(=O)Nc1ccc(F)cc1,.,.,.,.,5,.,.,.
CCN1/C(=C/C=C/C=C/C=C/c2sc3ccccc3[n+]2CC)Sc2ccccc21,7,23,4,83*,78,91*,32*,45*
O=C(Nc1cccc(S(=O)(=O)NC2=NCCCCC2)c1)c1ccc(Cl)cc1,20,30,-45,25,42,.,.,.
COc1cc(C2c3cc4c(cc3CC3COC(=O)N32)OCO4)cc(OC)c1OC (stereo not given),.,.,.,39,8,.,.,.
C=CCOc1ccc(CN(C)C(=O)CNC(=O)c2ccc(-c3ccccc3)cc2)cc1,1,23,-25,-10,50,.,.,.
O=S(=O)(c1ccc(Cl)cc1)N1CCN(c2ncnc3sccc23)CC1,12,12,-30,50,83,46*,21,35*
O=C(NC(=S)Nc1ccccc1O)c1cccnc1,-9,9,8,82*,-18,17,-11,-8
C=CC[C@H](CC(=O)N[C@H](CO)Cc1ccccc1)C(=O)N[C@H](COC(=O)[C@@H](CC=C)CC(=O)OC(C)(C)C)Cc1c[nH]c2ccccc12,6,19,-6,7,13,.,.,.
O=C(NCc1nc2ccccc2[nH]1)C1=C[C@@H](c2ccc(C(F)(F)F)cc2)C[C@@H](OCCCCO)O1,22,7,-18,8,13,.,.,.
O=C(CN1C(=O)c2ccccc2C1=O)Nc1ccccc1C(=O)NC1CCCCCC1,13,23,28,99*,-16,15,10,2
O=C(CN1C(=O)c2cccc3cccc1c23)N1CCN(c2ccccc2)CC1,1,3,22,93*,-17,21,5,-16
CCOc1ccccc1OCC(=O)Nc1nnc(C)s1,-13,-26,-8,94*,-2,21,-7,9
C/C(=N\NC(=O)Cn1ccc(C(F)(F)F)n1)c1ccc2c(c1)OCO2,-8,2,1,-1,10,.,.,.
CC1CCN(Cc2c(C(=O)N3CCc4ccccc4C3)nc3ccc(Cl)cn23)CC1,0,-17,0,51,14,21,33*,-43
O=C(O)Cn1c(-c2ccccc2)nc2ccccc21,4,-12,-1,96*,-6,29,8,5
O=C(COc1ccccc1)Nc1nnc(S(=O)(=O)N2CCCCC2)s1,13,3,4,52,-11,12,21,-16
O=C(O)c1ccc(CS(=O)(=O)c2ccc(Br)cc2)cc1,-7,-2,-19,-11,-43,.,.,.
CN(C(=O)Cn1c(=O)oc2ccccc21)C1CCCCC1,-4,8,-5,-1,-7,.,.,.
c1ccc(-c2ccc3ccccc3n2)cc1,-92,-25,-83,-73,-77,.,.,.
CCN(CC)S(=O)(=O)c1cccc(NC(=O)CCSc2ccc(Cl)cc2)c1,.,.,.,51,6,10,28*,-33
O=C(c1ccco1)N1N=C(c2ccccc2O)CC1c1cccs1 (stereo not given),.,.,.,.,18,.,.,.
CCOC(=O)c1cnc2c(-c3ccccc3)c(C)nn2c1N,-24,-21,-33,-36,-41,.,.,.
COc1ccc(CNC(=O)CSc2ncn[nH]2)cc1,-18,-12,10,87*,-9,27,4,-1
C/C(=N/NC(=O)c1ccc(Br)o1)c1cccc(NC(=O)c2ccc(F)cc2)c1,-16,11,21,-13,-19,.,.,.
O=C(O)c1ccc(-c2ccc(O)c(F)c2)cc1,-8,16,9,53,-8,18,-4,-7
SMILES,Jurkat NFkB inh,Mdm2-MdmX inh,697 NFkB inh,Gli-Sufu block,Shn3 inh set2,Gli-Sufu confirm,Gli cytotox,Wnt3a cs
CCN(CC(=O)Nc1c(C(=O)OC)[nH]c2ccc(Cl)cc12)c1ccc2c(c1)OCO2,-3,45,11,17,22,.,.,.
Cc1cc(C)c(NS(=O)(=O)c2ccc(NC(=O)CCC(=O)O)cc2)c(C)c1,-1,-20,10,4,0,.,.,.
Cc1ccc(-c2nc(CS(=O)(=O)CC(=O)NC3CCCCCC3)c(C)o2)cc1,0,21,-9,20,-7,.,.,.
CCc1cccc(CC)c1NC(=O)c1cccc(S(=O)(=O)N2CCN(C)CC2)c1,-9,4,9,1,3,.,.,.
COc1ccccc1CCNC(=O)c1ccc(C)o1,-23,11,-4,57*,-34,4,25,-1
O=C(O)c1ccc(-n2ncc(Cl)c(Cl)c2=O)cc1,.,.,.,.,57,.,.,.
CCn1cc(CNC(=O)c2ccc(OC3CCN(Cc4ccccn4)CC3)cc2)cn1,17,22,-17,14,48,.,.,.
Cc1cc(-n2c(SCc3ccccc3F)nc3n[nH]c(C)c3c2=N)ccc1Cl,-1,43,10,53,15,25,5,-38
CC(=O)N1c2ccc(S(=O)(=O)N3CCC(C(=O)N4CCN(c5ccc(Cl)cc5)CC4)CC3)cc2CC1C (stereo not given),30,34,7,76*,73,74*,35*,-7
O=C(Cc1c(F)cccc1Cl)OCC(=O)c1ccc[nH]1,5,-31,14,56*,4,13,7,-10
CCCC1NC(=O)c2cccnc2-n2c1nc1cc(F)c(F)cc1c2=O (stereo not given),.,.,.,.,14,.,.,.
Cc1ccc2ccc3ccc(C)nc3c2n1,-1,30,-3,53,?,47*,13,-17
COc1ccc(CN(C)C(=O)COC(=O)c2c(-c3ccccc3Cl)noc2C)cc1,9,1,-12,55,13,22,1,0
COCCNC(=O)C1(C)CCCN(CC(=O)c2ccc(OC)cc2)C1 (stereo not given),.,.,.,.,-9,.,.,.
COc1ccc(N(C(=O)c2snc(C(N)=O)c2N)C(C(=O)NC2CCCC2)c2cccs2)cc1OC (stereo not given),-3,-8,13,-1,2,.,.,.
CN(C)c1ncnc2c1ccn2C1OC(CO)C(O)C1O (stereo not given),.,.,.,62*,88*,68*,48*,40*
